Compound activity (PubChem BioAssay)
An excerpt weighted towards active compounds, which were near 5.7% of everything screened.
GRIN3A LBD mod: NR3A (human) ligand-binding domain modulation. Tm shift relative to glycine control, % at 25 µM. NR3A LBD differential scanning fluorimetry, Tm shift; 0% = protein alone, 100% = glycine-bound protein. actives 2.5% (n = 340,000);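 active = melting temperature shift of at least 10% of the positive control shift, at one fixed dose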
Myeloid diff 2: compounds promoting myeloid differentiation | AID 624256 | ER-HoxA9 myeloid progenitors, lysozyme-GFP differentiation, flow cytometry | actives 1% (n = 360,000) | calls only at 10 µM;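 active = normalized GFP-positive differentiation at or above the plate's own cutoff, the solvent-only control mean plus 3 SD; inconclusive = no clear call, values can overlap the other calls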;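 also: cells exposed to compound for four days before flow analysis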
FAS-TE inh: blocks the thioesterase domain of human fatty acid synthase; actives 0.67% (n = 360,000); P49327; recombinant FAS-TE, OMFH fluorogenic substrate, fluorescence endpoint; AID 602261; inhibition, % at 15 µM;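 active = compounds whose normalised, plate-corrected inhibition of enzyme fluorescence in the single-dose primary screen is 50% or more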;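 also: 0% = DMSO with enzyme and 100% = substrate without enzyme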
rCAG binder: r(CAG) repeat RNA binding; TO-PRO-1 dye displacement fluorescence; inhibition, % at 3 µM; actives 1.3% (n = 370,000);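 active = inhibition above the plate cutoff, the mean of all test compounds on that plate plus 3 SD, cut at about 35% in these data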;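 also: 0% = DMSO alone and 100% = 100 µM mitoxantrone as full dye displacement; higher means more dye released from RNA so lower well fluorescence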
MPTP block: permeability transition pore inhibition; isolated mouse mitochondria, Ca2+ swelling absorbance, 30 min; inhibition, % at 10 µM; actives 1.4% (n = 360,000); AID 602449;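 active = inhibition of 50% or more, scaled per plate between neutral and stimulator controls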;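 also: 0% = DMSO wells given calcium and 100% = 1 mM EGTA wells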
rCAG binder conf: r(CAG) RNA repeat binding, confirmation. AID 652065. shares compounds with rCAG binder. inhibition, % at 3 µM. actives 70% (n = 4,300). TO-PRO-1 dye displacement fluorescence;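 active = inhibition above a per-plate cutoff, the mean inhibition of sample wells plus 3 SD, cut at about 35% in these data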;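 also: loss of TO-PRO-1 fluorescence as compound displaces dye from 1x1 AA loop RNA; 0% = DMSO only wells and 100% = 100 µM mitoxantrone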
DNA CAG counter: disrupts DNA CAG TO-PRO-1 complex, flagging rCAG hits | shares compounds with rCAG binder | d(CAG) DNA oligo TO-PRO-1 dye displacement, fluorescence | inhibition, % at 3 µM | actives 94% (n = 4,300);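 active = inhibition above its plate's cutoff, the mean test-well inhibition plus 3 SD, cut at about 4.8% in these data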;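 also: 0% = DNA dye mix with DMSO and 100% = 100 µM mitoxantrone; hits displace the dye from DNA and so lower well fluorescence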
dCAG dye DR: DNA CAG dye complex inhibition, dose response counter-screen; IC50, µM; DNA CAG/GTC duplex TO-PRO-1 dye displacement fluorescence; actives 20% (n = 250); AID 686960; shares compounds with rCAG binder; in the data active = IC50 below about 10 µM
The depositor's hits bear a star.

Screening O=C(O)CC1S/C(=N/N=C/c2ccc(-c3ccc(Cl)cc3[N+](=O)[O-])o2)NC1=O (configuration not stated) returned GRIN3A LBD mod 4, Myeloid diff 2 inactive, FAS-TE inh -12, rCAG binder 43*, MPTP block 0, rCAG binder conf 22 and DNA CAG counter 6.6*.
Screening O=C(Nc1cccc(F)c1)c1ccc(-c2ccccc2Cl)o1 returned GRIN3A LBD mod 3, Myeloid diff 2 inactive, FAS-TE inh 38 and MPTP block 17.
O=C(NC1CCCCC1)N1CCNCC1 was read as GRIN3A LBD mod 1, Myeloid diff 2 inactive, FAS-TE inh -6, rCAG binder 3 and MPTP block 1.
For O=C(N/N=C/c1c(O)n(-c2ccccc2Cl)c(=O)c2ccccc12)c1cccnc1 the results were GRIN3A LBD mod -5, Myeloid diff 2 inactive, FAS-TE inh 0, rCAG binder 47*, MPTP block -1, rCAG binder conf 30 and DNA CAG counter 8.0*.
`CC(C)=CC1C(C(=O)NCCc2ccccc2)C1(C)C` (configuration not stated) gave GRIN3A LBD mod 2, Myeloid diff 2 inactive, FAS-TE inh 3, rCAG binder -5 and MPTP block 2.
`CC(/C=C1\SC(=S)N(C(C(=O)O)C(C)C)C1=O)=C\c1ccccc1` (configuration not stated) gave GRIN3A LBD mod -6, Myeloid diff 2 inactive, FAS-TE inh -4, rCAG binder 72*, MPTP block 0, rCAG binder conf 75*, DNA CAG counter 31* and dCAG dye DR inactive.
`O=C(/C=C/c1ccccc1)NNC(=O)c1cccs1` gave GRIN3A LBD mod -1, Myeloid diff 2 inactive, FAS-TE inh -5, rCAG binder -1 and MPTP block -2.
For Cc1cccc(NC(=S)NC2CCCC2)c1 the results were GRIN3A LBD mod -1, Myeloid diff 2 inactive, FAS-TE inh -8, rCAG binder 2 and MPTP block 0.
Screening O=C(O)c1ccn2c(C(=O)c3ccc(Cl)cc3)c(-c3ccccc3)cc2c1 returned GRIN3A LBD mod -2, Myeloid diff 2 inactive, FAS-TE inh 13, rCAG binder 68*, MPTP block 4, rCAG binder conf 64*, DNA CAG counter 23* and dCAG dye DR inactive.
For O=C(O)c1cccc(-n2cccc2/C=C2/NC(=O)N(c3ccc(Cl)cc3)C2=O)c1 the results were GRIN3A LBD mod -4, Myeloid diff 2 inactive, FAS-TE inh 6, rCAG binder 72*, MPTP block 0, rCAG binder conf 69* and DNA CAG counter 30*.
`O=C(Nc1c(C(=O)O)[nH]c2ccc(F)cc12)c1cccc(C(F)(F)F)c1` gave GRIN3A LBD mod 12*, Myeloid diff 2 inactive, FAS-TE inh 30, rCAG binder 63*, MPTP block 1, rCAG binder conf 39* and DNA CAG counter 8.8*.
CN1c2ccsc2C(O)=C(C(=S)Nc2ccccc2)S1(=O)=O was read as GRIN3A LBD mod 1, Myeloid diff 2 inactive, FAS-TE inh -7, rCAG binder 21 and MPTP block -2.
Screening Cc1cccc(NC(=O)OC2CC3CC2[C@H]2CCCCN2C3)c1 (some centres not stated) returned rCAG binder 6.
`COc1ccc(N2C(=O)N3[C@H](c4ccc(Cl)cc4)[C@@H]4C(=O)N(C5CCCCC5)C(=O)[C@@H]4[C@]3(C)C2=O)cc1` gave GRIN3A LBD mod -6, Myeloid diff 2 inactive, FAS-TE inh 32, rCAG binder 4 and MPTP block -1.
CN(C)C(CNC(=O)c1cc(Br)ccc1Cl)c1ccco1 (configuration not stated) was read as GRIN3A LBD mod 2, Myeloid diff 2 inactive, FAS-TE inh -2, rCAG binder 0 and MPTP block 2.
Screening Cc1cc(C)cc(CSc2ccc(S(=O)(=O)N3CCCC3)cn2)c1 returned GRIN3A LBD mod 2, Myeloid diff 2 inactive, FAS-TE inh 27, rCAG binder 2 and MPTP block -2.
Screening Cc1c(NC(=O)c2ccccc2NS(=O)(=O)c2ccc(Br)cc2)c(=O)n(-c2ccccc2)n1C returned GRIN3A LBD mod -6, Myeloid diff 2 inactive, FAS-TE inh -5, rCAG binder 42*, MPTP block 2, rCAG binder conf 47* and DNA CAG counter 14*.
COc1cc(OC)c(NC(=O)c2ccc3c(SCC(=O)O)c4c(nc3c2)CCCC4)cc1Cl was read as GRIN3A LBD mod -2, Myeloid diff 2 inactive, FAS-TE inh 2, rCAG binder 51*, MPTP block -1, rCAG binder conf 62* and DNA CAG counter 24*.
For COc1cc(/C=C2\SC(=S)N(NC(=O)c3ccccc3OC)C2=O)ccc1O the results were GRIN3A LBD mod 8, Myeloid diff 2 inactive, FAS-TE inh 0, rCAG binder 58*, MPTP block 15, rCAG binder conf 51* and DNA CAG counter 19*.
Cc1sc2c(c1C)C(O)=C(C(=O)Nc1ccccc1)S(=O)(=O)N2C was read as GRIN3A LBD mod -2, Myeloid diff 2 inactive, FAS-TE inh 0, rCAG binder 43*, MPTP block 0, rCAG binder conf 27 and DNA CAG counter 6.9*.
For Cc1c(CCC(=O)N[C@@H](C)C(=O)O)c(=O)oc2c(C)c3oc4c(c3cc12)CCCC4 the results were GRIN3A LBD mod -3, Myeloid diff 2 inactive, FAS-TE inh -5, rCAG binder 43*, MPTP block 1, rCAG binder conf 39* and DNA CAG counter 8.8*.
Screening C/C(=N\Nc1ccc([N+](=O)[O-])cc1)c1ccc(N2CCOCC2)cc1 returned GRIN3A LBD mod 8, Myeloid diff 2 inactive, FAS-TE inh -1, rCAG binder 1 and MPTP block 6.
CC(C)(Oc1ccc(Cl)cc1)C(=O)NC1=NN(c2ccccc2)C(=O)C1 was read as GRIN3A LBD mod 1, Myeloid diff 2 inactive, FAS-TE inh -3, rCAG binder 74*, MPTP block 9, rCAG binder conf 27 and DNA CAG counter 12*.
For O=c1[nH][nH]c2cc(=O)n(-c3cccc(C(F)(F)F)c3)nc12 the results were GRIN3A LBD mod -6, Myeloid diff 2 inactive, FAS-TE inh 2, rCAG binder 59*, MPTP block 1, rCAG binder conf 48* and DNA CAG counter 17*.
For N#Cc1ccc(-c2ccc(OCC(=O)Nc3cccnc3)cc2)cc1 the results were GRIN3A LBD mod 8, Myeloid diff 2 inactive, FAS-TE inh 5, rCAG binder 0 and MPTP block 16.
